Compound activity from PubChem.
Rows were chosen to be rich in hits. Some 21% of all compounds tested hit in one or more screens of this group.
Pf growth 96h: Primary qHTS for delayed death inhibitors of the malarial parasite plastid, 96 hour incubation | P. falciparum luciferase reporter growth, 96 h | Potency, µM (series often up to 28.7 µM), without a hit: at the top dose activity change, negative = inhibition, most hits filed as inhibitors | 6.9% of 320,000 active; also: potency is read from the fitted curve at half-maximal effect; % is scaled to controls: 0 for no effect and ±100 for the full control effect
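Plates of compound plus infected erythrocytes (2% hematocrit, 0.05% parasitemia final) incubate 96 hours, 37 C, 5% CO2. Detection reagent added; reduced luminescence from the parasites' luciferase reporter flags inhibition.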
Cycloheximide cs: Cycloheximide Counterscreen for Small Molecule Inhibitors of Shiga Toxin; AID 2314, 2010; max response, %; 12% of 300,000 active; cell reporter, cycloheximide protein synthesis inhibition counterscreen; in the data active = max response mostly above about 13%, no sharp cut-off; inactive = mostly below about 14%; also: read at 38.3 µM for the half of the compounds with a filed dose; 0% is about no effect
Pf growth 48h: Primary qHTS for delayed death inhibitors of the malarial parasite plastid, 48 hour incubation. P. falciparum luciferase growth in erythrocytes, 48 h. Potency, µM (titrated, usually from 28.7 µM), without a hit: at the highest dose activity change, negative = inhibition, most hits filed as inhibitors. 5.9% of 310,000 active; also: potency is read from the fitted curve at half-maximal effect; % is scaled to controls: 0 for no effect and ±100 for the full control effect
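First compound was added to culture medium, then infected red cells at 0.1% parasitemia and 2% hematocrit (final). After incubation at 37 C under 5% CO2, luciferase detection reagent was dispensed and light output recorded.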
HCV inh: qHTS Assay for Inhibitors of Hepatitis C Virus (HCV) | Huh7.5.1 HCVcc-Cre infection, luciferase reporter, 44 h | Potency, µM (top dose mostly 41.8 µM), inactives show at the highest dose activity change, negative = inhibition, actives largely listed as inhibitors | AID 651820, 2012 | 3.4% of 340,000 active; also: potency is read from the fitted curve at half-maximal effect; % is scaled to controls: 0 for no effect and ±100 for the full control effect
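Reporter virus HCVcc-Cre (~0.5 moi) infects cells exposed to compound; seeding density 1,000 cells/well with 4 h settling beforehand. Luminescence, 15 sec read, taken 44 h post-infection following a 15 min RT substrate incubation.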
HCMV inh: qHTS Assay for inhibitors of the human cytomegalovirus (HCMV). activity change, negative = inhibition, % at 57.5 µM. 4.5% of 410,000 active. HFF cells, HCMV-luciferase reporter, 72 h; active compounds read low; in the data active = activity change below about -60%; inconclusive = no clear call, values can overlap the other calls; inactive = above about -39%; also: % is scaled to controls: 0 for no effect and ±100 for the full control effect
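Steps: HFFs plated, 16 h 37C; compounds added; HCMV-luciferase added to MOI 1 PFU/cell; 72 h 37C; OneGlo reagent, 5 min room temperature; luminescence read, normalized to controls.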
Shiga inhibitor: A qHTS for Small Molecule Inhibitors of Shiga Toxin; Vero cells, Shiga toxin protein synthesis inhibition reporter; inhibition, % at 38.7 µM; 9.2% of 290,000 active; AID 2315, 2010; in the data active = inhibition mostly above about 28%, no sharp cut-off; inactive = mostly below about 43%; also: 0% is about no effect
* = called active by the depositor; u = inconclusive; x = not tested or not shown. Unless noted, calls follow the shape of the dose curve; as a rule, active = well fitted inhibition curve with a large enough effect; inconclusive = small, poorly fitted or top-dose-only effect, or another doubt; inactive = no such curve, though single readings can be large or run the other way.

SMILES	Pf growth 96h	Cycloheximide cs	Pf growth 48h	HCV inh	HCMV inh	Shiga inhibitor
COc1ccc(CN=C(C#N)C2=C(O)c3ccccc3C2=O)cc1	36.2%	11.8	u	-7.2%	48.2	13.9
COc1cccc(CSc2nnnn2-c2ccc(O)cc2)c1	u	-1.1	9.28µM*	16.6%	-27.1	8.9
COc1ccc(SCCN2CCN(C)CCC2=O)cc1	40.0%	7.5	6.4%	5.8%	41.9	44.2
CCOC(=O)c1sc(NC(=O)c2ccc(OC)cc2)nc1C	u	5.4	81.0%	u	-23.8	6.8
Cn1ccnc1SCC(=O)Nc1cccc(C#N)c1	x	x	x	-4.0%	-10.8	x
CS(=O)(=O)N1CCC(Oc2ccccc2C(=O)N2CCCCC2CO)CC1 (configuration not stated)	u	-5.3	4.2%	19.4%	-30.1	8.2
Cc1cccc(C(=O)N2CCN(c3ccc([N+](=O)[O-])c(N4CCOCC4)c3)CC2)c1	u	6.1	u	-17.3%	-23.0	-10.9
COc1ccc(/C=C(\C#N)C(=O)Nc2ccc3[nH]c(=O)[nH]c3c2)cc1	u	-2.4	8.0%	19.1%	-23.7	22.3
Cc1cc(I)ccc1Nc1c(C(=O)NOCC2CC2)cc(F)c(F)c1F	x	16.7*	x	x	x	58.2*
COc1ccc(C(=O)c2sc(Nc3ccccc3)c(C(=O)Nc3ccc(OC)c(OC)c3)c2N)cc1	u	12.0	13.1µM*	-2.4%	-3.8	24.2
CCOC(=O)c1sc2nc(NC(=O)COc3ccccc3)sc2c1C	1.65µM*	0.6	x	5.2%	19.2	-0.4
NC(=O)c1ccccc1NS(=O)(=O)c1ccc(F)cc1	-16.7%	1.1	25.6%	-0.1%	13.3	-21.2
CCCc1cc(-c2[nH]ncc2-c2ccc3c(c2)OCCCO3)c(O)cc1OC	x	-1.9	3.7µM*	u	-6.5	-32.5
COc1ccc(-c2nc3ccccc3s2)cc1	22.4%	15.9*	94.9%	2.1%	-18.4	17.7
CC(C)NC(=O)NC(=O)COC(=O)c1ncc(Cl)c(Cl)c1Cl	-1.3%	1.4	-1.2%	24.8%	12.6	29.3
CCOC(=O)c1ccc2c(c1)sc(=NC(=O)c1ccco1)n2CCOC	2.0%	6.1	12.1%	-11.4%	-68.1*	13.6
Cn1c2ccccc2c(=O)c2ccc(C#Cc3ccccn3)cc21	10.4µM*	2.0	u	-2.5%	-0.9	10.4
O=C(O)C1C2C=CC(C2)C1C(=O)NCc1cccs1 (configuration not stated)	4.15µM*	-4.9	-1.4%	2.1%	-12.1	-4.2
CCCOC(=O)c1cccc(Nc2nc(C(=O)OCC)nc3ccccc23)c1	x	x	x	x	-9.8	x
CC(C)N(c1ccccc1)c1ccc(NC(=O)[C@@H]2O[C@H](CO)[C@H](O)[C@H](O)[C@H]2O)cc1	x	x	x	x	27.8	x
OCc1cn(Cc2ccc(O)c3ncccc23)cn1	6.57µM*	x	5.22µM*	x	x	x
CCOCC(=O)Nc1ccc(-c2cn3cccnc3n2)cc1	u	16.1	41.9%	13.8%	12.5	4.6
CCNc1oc(COc2cccc(C)c2)nc1C#N	u	23.0*	-2.7%	-22.6%	64.3	47.5
Cc1nc2ccc(NC(=O)N3CCSCC3)cc2nc1C	u	-2.8	15.2%	5.0%	-2.4	4.4
CCC(CC)C(=O)Nc1cccc(C(=O)Nc2ccc3c(c2)OCO3)c1	x	43.2*	16.1%	7.94µM*	-37.8	79.8*
